# Test system: VDR:RXRa (NR concentration 270 nM, RXRa partner concentration 90 nM)
# Assay: PBM binding z-score (relative to random genomic background probes); higher = stronger binding; sequences stand for … in GC…GCGATTGACAGCGTAGAATGAAGG
# Description: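 Protein-binding microarray (Agilent 4x180K custom design, double-stranded 60-nt probes: 5' GC cap, 34-nt variable region, 24-nt constant primer region; full probe sequence given). Purified or IVT nuclear receptor:RXRα heterodimers (3:1 NR:RXRα, mostly 270:90 nM) or homodimers were incubated for 1 h in PBS with 2% milk and no ligand, then detected with Alexa488 antibodies. Fluorescence from o1-orientation probes (~5 replicates averaged) was converted to z-scores against 500 random hg19 background probes. Variable regions are seed direct-repeat (DR0–DR5) sites, all their single-nucleotide variants and half-site ablations.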
row,Sequence,PBM binding z-score
1,ATACCAAGGTGACCGTGAGGTCGTTGATACTAAC,4.04
2,ATCTCTAGGTAAAGTTCAGTGTAAGATCGATAGA,2.12
3,TCGAGTAGGTTACCAATGGGGCAATCAGCTTTCT,0.0268
4,GCTAGTTGGTCAGTAAAAGGTTACACACCGGTCG,0.877
5,GGTACGAGGGCATTCGAGTTGATAGCATGGCGAT,3.71
6,ACTATTTGGTCAGCTGAGGTCACACACAATTCGG,4.64
7,AATAGAGGGTCACTAGGCCAGAGTAGGTACGAAT,2.75
8,AGAATTAGGTTACCAAAGATCAGGGAAACGCTTG,0.204
9,CGAACGAGGGCATGAGTTGAGAGCAAATGCCGAT,1.01
10,ACTTACGGGTCAACGAGCTTATAGCACGCGTATA,3.97
11,CCTAGGAGGACAACAGGAGGTCAGAGCTGCCAGA,2.09
12,ACTATTAGTTGAGACGAGGGCAACCTATAGGTTG,0.781
13,CCTAGCGGGCCAGGGTCACTCAAGCATTTCGCTT,2.36
14,CCTAGTTGGTCACGAGGTCACACACCGGATATGA,4.77
15,ATATGTAGGTTAGCTGGGGTCAATCAGACTAGGC,5.46
16,CCTACTGGGCCACGAAAGGTCATTCATTCAGTGA,4.43
17,AAAATGAGGTTACCAAAGATCAGGGAAACGCTTG,1.94
18,GCTAGTTGGTCAGTTAAAGGTCACACACCGGTCG,3.95
19,TGTCAAAGTTCATAGGTAACGTAAGTATCCACAC,4.67
20,AATACAGGGTCACTAGGCCAGATTAGGTACGAAT,4.21

row,Sequence,PBM binding z-score
1,TCTTGTAGATCAACAGCAGGTTAAGAAAGATCGA,0.341
2,AATACAGGGCCACTAGGCCAGAGTAGGTACGAAT,-0.225
3,ATATGTAGGTTAAGGGTCATTCAAGTTGGTTCGC,5.82
4,ATCTCTAGGTAAAGTTCAATGAAAGATCGATAGA,2.5
5,AGAACGAGGGCACGCTGAGATGATAGCAGAGTAG,0.702
6,ACTAGCAAGCCAAGGGTCACTCAAGATTAGTCCG,2.68
7,GATACAGGATCAGCTAGAGGCCAGAGTATGGAAA,-0.569
8,AGAACGAGTGCACGCTGAGTTGATAGCAGAGTAG,2.1
9,CGTCCAAGGACAGCAGGTCAGTGAAAGCGACGTG,-0.0699
10,AGAACGTGGGCAATGAGTTGATAGCACGGGTGGC,0.69
11,TCGAGTAGGTTACCAATAGGGCATTCAGCTTTCT,0.152
12,AGAATGAGATTAAGATCAGGGAAACAGAATACAT,-0.149
13,CCTAGTTGGTCAAGGTCGCACACGCTATAGGTAC,1.75
14,GCAGACAGGTGCAACGCAGGTAACTCAGGGTGGC,-0.467
15,GCGACTGGGGCAAAGCAGATTACCATAAGGTTGG,-0.591
16,TCCTGTAGATCAACAGGAGGTTAAGAAAGATCGA,0.266
17,TGTCAAAGTTCAGAGGTAACGTAAGTATCCACAC,3.36
18,CCTAGTTGGTCAGGAGGGCACACACCGGATATGA,0.458
19,CTCGAATGGTCGGTTGAGGTGAGTATACGGATAA,-0.211
20,TCTTTTAGATCAAGCAGGTTAAGAAAGCCTGAGT,0.762

# Source: the supplement of paper PMC6555819
